From the OligoGym collection

Molecular target: DGKH
Assay: pooled miR-30 sensor sort-seq; sequence = guide strand
Details: shRNA
Further: reference of the scale not given here.

Sequence	sensor-assay potency score (higher = more potent)
TTGAATTTACACACTTCGCAGG	-0.529
TTGTTGATAATCGAACTCCCAG	-0.448
TTTCTTTAAACTATTTGCCCGC	-0.524
TAACATTTTGTTGATAATCGAA	-0.475
TATGTCATTATACTCCACCTGT	-0.182
TTTACCAGAATCACACTTCTGC	0.827
TAAATCAAACACCTGAGCCGGA	0.112
TACAGTTTCACATAGCGTCTTG	-0.34
TGAACTTGTCTTCTGCTTCTGA	0.759
TTGCTCTACAGAAACCATCGGA	0.0953
TAGAGGACTAACACAGAACGAA	-0.365
TTCATCTTCTATAATGTCCTTC	0.785

Molecular target: DHCR7
Assay: as above
Details: shRNA

Sequence	sensor-assay potency score (higher = more potent)
AACAGCTTGAAGTCAAACCACT	-1.51
TGAAGTCAAACCACTTCCCGAT	-0.223
ATGGTCTTCAGGTACCAGGTTT	-0.879
TTGTAAAAGAAATTGCCTGTGA	0.127
TACAGAAGCACCTGGAAGGTGA	0.0614
TTGCTGTGGTGCCTCTGCCCAT	-1.54
TCAATGGTCTTCAGGTACCAGG	-1.35
TTGTCGAAGATGATGGTGGGCG	-0.346
TACTTGTTCACAACCCCTGCAG	-0.0403
AAGTAGTAGACGATGAAGGGGG	0.135
TGATACTTGTTCACAACCCCTG	-0.124
TTGACCATGGCGAAGGTGGAGA	-0.859
TTGCCTGTGAATTTGCAGTCTC	-0.449
